Consider 7 compounds from PubChem BioAssay (Tox21).

A short description of experiment [1]: qHTS assay to test for compound auto fluorescence at 535 nm (green) in HEK293 cells (AID 720680). Background: Quantitative high-throughput screening tests each substance at several concentrations.
The nature of experiment [2]: qHTS assay to test for compound auto fluorescence at 460 nm (blue) in HEK293 cell free culture (AID 720681). In a few lines: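 Compounds were added to cell-free DMEM with 10% FBS and fluorescence read directly. The blue channel used 405 nm excitation and 460 nm emission, with triamterene as the reference fluorophore.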
The nature of experiment [3]: qHTS assay to test for compound auto fluorescence at 535 nm (green) in HEK293 cell free culture (AID 720682). In outline: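 Using fluorescein as calibrant, autofluorescence was quantified at 485/535 nm in cell-free DMEM containing 10% FBS after pintool addition of compound or vehicle.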
Experiment [4] in a line: qHTS assay to test for compound auto fluorescence at 590 nm (red) in HEK293 cell free culture (AID 720683). In a few lines:
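Cell-free wells of DMEM with 10% FBS received compound, and intrinsic fluorescence was read at excitation/emission 540/590 nm. Values expressed as equivalence to Rose Bengal sodium.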

Experiment [5] can be described thus: qHTS assay to test for compound auto fluorescence at 590 nm (red) in HepG2 cell free culture (AID 720684). In outline: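 Compound was pinned into wells holding MEM with 10% FBS and no cells, and red fluorescence was read at Ex/Em 540/590 nm. Signal is expressed as auto fluorescence equivalency relative to Rose Bengal sodium.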
Experiment [6] is described as follows: qHTS assay to test for compound auto fluorescence at 460 nm (blue) in HepG2 cell free culture (AID 720685). In a few lines:
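Compound (23 nL) or DMSO pinned into cell-free MEM with 10% FBS; blue fluorescence read at 405/460 nm excitation/emission, expressed as auto-fluorescence equivalency to triamterene.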

Experiment [7] can be described thus: qHTS assay to test for compound auto fluorescence at 535 nm (green) in HepG2 cell free culture (AID 720686).
Experiment [8] is described as follows: qHTS assay to test for compound auto fluorescence at 460 nm (blue) in HepG2 cells (AID 720687). In a few lines: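 HepG2 cells in MEM with 10% FBS, attached overnight at 37 C, were exposed to compound or DMSO for 1 hr at 37 C, 5% CO2. Blue fluorescence was read at 405/460 nm, with triamterene as reference fluorophore.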
Experiment [9] addresses Glucocorticoid receptor (Homo sapiens) (UniProt P04150). In words: qHTS assay to identify small molecule agonists of the glucocorticoid receptor (GR) signaling pathway (AID 720691; active = well fitted activation curve with a large enough effect in the signal ratio in the repeat runs, not every such curve was filed as active; the % refers to the signal ratio). In a few lines: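 GR-bla HeLa cells carrying a GRE-driven beta-lactamase reporter, exposed to compounds for 18 h at 37 C. Reporter activation read as fluorescence after 2 h with LiveBLAzer B/G FRET substrate at room temperature.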

The target is the same in experiment [10]. The experiment is described as follows: qHTS assay to identify small molecule antagonists of the glucocorticoid receptor (GR) signaling pathway (AID 720692; active = well fitted inhibition curve with a large enough effect in the signal ratio in the repeat runs, not every such curve was filed as active; the % refers to the signal ratio). In a few lines:
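GR-bla HeLa cells carrying a GRE-driven beta-lactamase reporter received compound after 4 h plating, then dexamethasone (5 nM final). After 18 h at 37C, the FRET substrate was loaded for 2 h at room temperature and fluorescence read.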

Experiment [11] can be described thus: qHTS assay to identify small molecule antagonists of the glucocorticoid receptor (GR) signaling pathway - cell viability counter screen (AID 720693). Also: nearly all actives have a fitted effect of over 55% in size.
A short description of experiment [12]: qHTS assay for identifying genotoxic compounds that show differential cytotoxicity against isogenic chicken DT40 cell lines with known DNA damage response pathways - wild type cell line (AID 743012). Also: nearly all actives have a fitted effect of over 60% in size. In outline:
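Wild-type DT40 cells (300/well) exposed to compounds for 40 hours at 37 C/5% CO2. Viability read by CellTiter-Glo luminescence after 30 min at room temperature.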

Experiment [13] is described as follows: qHTS assay for identifying genotoxic compounds that show differential cytotoxicity against isogenic chicken DT40 cell lines with known DNA damage response pathways - Rev3 mutant cell line (AID 743014). Also: nearly all actives have a fitted effect of over 55% in size.
The nature of experiment [14]: qHTS assay for identifying genotoxic compounds that show differential cytotoxicity against isogenic chicken DT40 cell lines with known DNA damage response pathways - Rad54/Ku70 mutant cell line (AID 743015). Also: nearly all actives have a fitted effect of over 60% in size. Also: potency is read from the fitted curve at half-maximal effect.
Experiment [15] can be described thus: qHTS assay to identify small molecule antagonists of the androgen receptor (AR) signaling pathway - cell viability counter screen (AID 743033; also: nearly all actives have a fitted effect of over 45% in size).
In experiment [16] the target is Androgen receptor (Homo sapiens) (UniProt P10275). The experiment is described as follows: qHTS assay to identify small molecule antagonists of the androgen receptor (AR) signaling pathway (AID 743035; active = well fitted inhibition curve with a large enough effect in the signal ratio in the repeat runs, not every such curve was filed as active; the % refers to the signal ratio). In outline:
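HEK293 cells stably carrying UAS-beta-lactamase reporter, 2,000/well, given compounds plus R1881 agonist and incubated 16 h at 37C. LiveBLAzer B/G FRET substrate then added for 2 h at room temperature before fluorescence reading.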

The target is the same in experiment [17]. In words: qHTS assay to identify small molecule agonists of the androgen receptor (AR) signaling pathway (AID 743036; active = well fitted activation curve with a large enough effect in the signal ratio in the repeat runs, with a control signal flat, not every such curve was filed as active; the % refers to the signal ratio). In outline: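 In this Tox21 qHTS, 2,000 HEK293 AR-bla cells per well were incubated with compounds for 16 h at 37C and 5% CO2. Fluorescence intensity was recorded 2 h after adding LiveBLAzer B/G FRET substrate at room temperature.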
For experiment [18] the target is unchanged. In words: qHTS assay to identify small molecule agonists of the androgen receptor (AR) signaling pathway using the MDA cell line (AID 743040; also: nearly all actives have a fitted effect of over 20% in size). In outline: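 MDA-kb2 breast carcinoma cells carrying MMTV-luciferase (responsive to AR and GR), plated 5 h then treated 16 h with compounds at 37C, 0% CO2. Read-out was ONE-Glo luminescence after 30 min at room temperature.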

Experiment [19] in a line: qHTS assay to identify small molecule antagonists of the androgen receptor (AR) signaling pathway using the MDA cell line - cell viability counter screen (AID 743041; also: nearly all actives have a fitted effect of over 45% in size). In a few lines:
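MDA-kb2 AR-luc cells (MMTV-luciferase, AR/GR responsive) treated with compounds plus R1881 agonist for 16 h at 37C. CellTiter-Fluor added at 15.5 h; fluorescence read after 30 min in the same wells.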

The target of experiment [20] is Androgen receptor (Homo sapiens) (UniProt P10275). The experiment is described as follows: qHTS assay to identify small molecule antagonists of the androgen receptor (AR) signaling pathway using the MDA cell line (AID 743042; also: nearly all actives have a fitted effect of over 55% in size). In outline:
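MDA-kb2 breast carcinoma cells carrying MMTV-luciferase (AR/GR responsive) were co-treated with compounds and the agonist R1881 for 16 h at 37C. Inhibition read as ONE-Glo luminescence; CellTiter-Fluor fluorescence measured in parallel for cytotoxicity.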

Each structure is given as a SMILES string. Where “and” joins values, the source holds several entries; their conditions need not be identical. Equal entries are not always repeated. Inconclusive results are not listed. Some structures have more than one record in an assay (separate samples or runs), and their calls can disagree. Calls of active or inactive are those of the source. Unless noted, calls follow the shape of the dose curve; as a rule, active = well fitted curve in the direction sought with a large enough effect in the repeat runs; inconclusive = weak or mixed curves; inactive = no such curve, though single readings can be large; an effect the other way counts as inactive or inconclusive.
% is scaled to controls: 0 for no effect and ±100 for the full control effect.

Sequence of Glucocorticoid receptor (Homo sapiens) (P04150 whole entry, looked up): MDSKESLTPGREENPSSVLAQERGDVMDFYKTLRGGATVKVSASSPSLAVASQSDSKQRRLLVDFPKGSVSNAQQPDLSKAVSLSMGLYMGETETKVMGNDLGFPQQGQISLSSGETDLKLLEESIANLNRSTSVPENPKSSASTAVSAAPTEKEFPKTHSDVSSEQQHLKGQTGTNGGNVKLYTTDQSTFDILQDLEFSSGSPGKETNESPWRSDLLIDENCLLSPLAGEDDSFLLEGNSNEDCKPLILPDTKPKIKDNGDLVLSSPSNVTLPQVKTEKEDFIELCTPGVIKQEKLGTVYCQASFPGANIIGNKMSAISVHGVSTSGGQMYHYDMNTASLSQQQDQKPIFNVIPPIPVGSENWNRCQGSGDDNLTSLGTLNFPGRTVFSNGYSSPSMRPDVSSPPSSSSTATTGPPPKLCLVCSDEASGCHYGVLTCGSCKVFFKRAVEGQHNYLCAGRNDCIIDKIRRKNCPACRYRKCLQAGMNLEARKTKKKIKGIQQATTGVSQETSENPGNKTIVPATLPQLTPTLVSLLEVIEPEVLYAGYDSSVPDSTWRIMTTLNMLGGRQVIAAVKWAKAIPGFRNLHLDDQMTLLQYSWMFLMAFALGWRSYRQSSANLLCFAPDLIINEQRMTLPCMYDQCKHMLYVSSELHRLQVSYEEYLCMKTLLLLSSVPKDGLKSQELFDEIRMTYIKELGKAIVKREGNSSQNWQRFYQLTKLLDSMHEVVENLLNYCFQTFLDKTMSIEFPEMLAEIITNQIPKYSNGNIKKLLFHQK
Sequence of Androgen receptor (Homo sapiens) (P10275 whole entry, looked up): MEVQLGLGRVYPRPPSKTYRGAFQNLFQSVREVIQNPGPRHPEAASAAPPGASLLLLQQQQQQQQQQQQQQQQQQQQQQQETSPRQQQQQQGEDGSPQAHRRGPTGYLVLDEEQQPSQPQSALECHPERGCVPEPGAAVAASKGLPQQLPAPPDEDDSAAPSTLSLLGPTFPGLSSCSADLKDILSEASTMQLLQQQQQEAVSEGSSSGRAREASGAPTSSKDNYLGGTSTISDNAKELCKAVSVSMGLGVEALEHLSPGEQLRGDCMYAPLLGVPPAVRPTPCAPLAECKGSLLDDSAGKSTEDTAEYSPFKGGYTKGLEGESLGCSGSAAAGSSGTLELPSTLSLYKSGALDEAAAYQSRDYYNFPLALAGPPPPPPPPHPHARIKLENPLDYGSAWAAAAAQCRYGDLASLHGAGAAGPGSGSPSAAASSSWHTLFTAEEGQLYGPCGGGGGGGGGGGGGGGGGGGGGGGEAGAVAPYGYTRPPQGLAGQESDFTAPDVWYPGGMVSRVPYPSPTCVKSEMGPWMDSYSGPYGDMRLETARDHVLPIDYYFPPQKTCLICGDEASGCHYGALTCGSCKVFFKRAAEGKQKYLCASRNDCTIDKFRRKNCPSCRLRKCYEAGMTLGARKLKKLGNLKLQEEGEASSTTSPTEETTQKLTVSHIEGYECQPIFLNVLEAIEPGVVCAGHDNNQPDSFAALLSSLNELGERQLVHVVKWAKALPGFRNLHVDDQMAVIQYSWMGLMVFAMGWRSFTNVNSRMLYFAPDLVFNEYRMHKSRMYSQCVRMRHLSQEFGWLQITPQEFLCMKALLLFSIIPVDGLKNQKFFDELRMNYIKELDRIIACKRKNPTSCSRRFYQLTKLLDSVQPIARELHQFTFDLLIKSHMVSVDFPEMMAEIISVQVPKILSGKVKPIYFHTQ

Regarding `CC(C)NCC(O)COc1ccc(COCCOC(C)C)cc1` (configuration not stated), the compound was classed as inactive in experiment [1], in experiment [2], in experiment [3], in experiment [4], in [5] and in experiment [6]. Moreover, the compound was called inactive in [7], in experiment [8], in experiment [10], in experiment [11], in experiment [17] and in experiment [18]. Further, the Potency entry in experiment [9], in experiment [12], in [13], in experiment [15], in [16] and in experiment [19] was “inactive” each time. In addition, the Potency entry in experiment [20] is “inactive”. The Potency result in experiment [14] is “inactive and 26.6 µM (active)”.

`C[C@@H](O)[C@H]1C(=O)N2C(C(=O)O)=C(SCCN=CN)C[C@H]12`: the fluorescence, % of fluorescein in [1] is 0.0698% [at 18.6 µM] (inactive). For the same compound, the fluorescence, % of fluorescent control was 1.12% [at 18.6 µM] (inactive) in [2], -0.0922% [at 18.6 µM] (inactive) in [4], 1.1% [at 18.6 µM] (inactive) in experiment [6] and 0.982% [at 18.6 µM] (inactive) in experiment [8]. Besides, the activity change in [3] is -0.0504% [at 18.6 µM] (inactive). Also, the fluorescence, % of Rose Bengal in experiment [5] is 0.208% [at 18.6 µM] (inactive). For the same compound, the fluorescence, % of fluorescein control in experiment [7] is 0.0651% [at 18.6 µM] (inactive). For the same compound, the Potency result in [9], in experiment [12], in experiment [13], in experiment [14], in [15] and in experiment [19] was “inactive” in each case. The outcome in experiment [10] and in experiment [11] was inactive.

For `COc1ccc2c(c1)C(=O)N(CCc1ccc(S(=O)(=O)NC(=O)NC3CCCCC3)cc1)C(=O)C2(C)C`, the fluorescence, % of fluorescein in experiment [1] is 0.0317% [at 18.6 µM] (inactive). For the same compound, the fluorescence, % of fluorescent control in [2] is 0.0227% [at 18.6 µM] (inactive); in experiment [4] it was -0.0169% [at 18.6 µM] (inactive); in experiment [6], -0.0823% [at 18.6 µM] (inactive); in [8], -0.0057% [at 18.6 µM] (inactive). In addition, the activity change in [3] was 0.0882% [at 18.6 µM] (inactive). In [5], the fluorescence, % of Rose Bengal was -0.0384% [at 18.6 µM] (inactive). The fluorescence, % of fluorescein control in experiment [7] was -0.167% [at 18.6 µM] (inactive). Besides, the Potency entry in experiment [9], in experiment [12], in experiment [13], in [14], in experiment [15] and in experiment [16] was “inactive” in each case. Also, in [20], the Potency result was “inactive”. Also, the call in [10], in [11], in experiment [17] and in experiment [18] was inactive.

Consider `O=C(OCc1ccccc1)C(=O)OCc1ccccc1`, for which the compound was classed as inactive in [1], in experiment [2], in [3], in experiment [4], in [5] and in experiment [6]. Also, the compound was called inactive in experiment [7], in experiment [8], in experiment [10], in experiment [11], in experiment [17] and in [18]. Besides, the Potency entry in [9], in [12], in experiment [13], in experiment [14], in [15] and in [16] was “inactive” each time. Also, the Potency result in experiment [19] and in experiment [20] was “inactive” each time.

Take `O=C(O)c1ccc(Cl)cc1Cl`: the result in experiment [1], in experiment [2], in experiment [3], in experiment [4], in experiment [5] and in experiment [6] was inactive. The compound was called inactive in experiment [7], in experiment [8], in experiment [10] and in [11]. Further, the Potency result in experiment [9], in experiment [12], in experiment [13], in experiment [14] and in [15] was “inactive” in each case.

For the compound `CO[C@@H]1[C@@H](OC(N)=O)[C@@H](O)[C@H](Oc2ccc3c(O)c(NC(=O)c4ccc(O)c(CC=C(C)C)c4)c(=O)oc3c2C)OC1(C)C`, the fluorescence, % of fluorescein in [1] was -0.0123% [at 18.6 µM] (inactive). Further, the fluorescence, % of fluorescent control is 0.0286% [at 18.6 µM] (inactive) in experiment [2], 0.0652% [at 18.6 µM] (inactive) in [4], 0.0828% [at 18.6 µM] (inactive) in [6] and 0.0292% [at 18.6 µM] (inactive) in experiment [8]. Also, in experiment [3], the activity change is -0.156% [at 18.6 µM] (inactive). In addition, the fluorescence, % of Rose Bengal in [5] was 0.235% [at 18.6 µM] (inactive). The fluorescence, % of fluorescein control in experiment [7] was -0.0494% [at 18.6 µM] (inactive). Moreover, the Potency entry in experiment [9], in experiment [12], in experiment [13], in experiment [14], in experiment [15] and in experiment [19] was “inactive” throughout. The compound was called inactive in experiment [10] and in experiment [11].

Regarding `CCOc1cc(NC(C)=O)ccc1C(=O)OC`, the outcome in [1], in experiment [2], in experiment [3], in experiment [4], in experiment [5] and in experiment [6] was inactive. The result in experiment [7], in [8], in experiment [10] and in experiment [11] was inactive. Also, the Potency result in experiment [9], in experiment [12], in experiment [13], in experiment [14], in experiment [15] and in experiment [19] was “inactive” in each case.
